Drawing on PubChem BioAssay (NCI), this text covers growth for 13 compounds.

The panel holds about 83,000 compounds, 20% with a hit somewhere; the sample as a whole holds those more often.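 How to read the values: 0–100, growth inhibition (40 = 60% inhibited); 0, no net growth; -100 to 0, cell death (-40 = 40% of starting cells died; -100 = all dead).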 Values without a mark were called inactive. The source made the active and inactive calls. The calls were made as follows: active = growth percent below 10; inactive = the rest.

Some test systems named below: DU-145 prostate; K-562 leukemia; MALME-3M melanoma; MDA-MB-231 breast; RXF 393 renal; SF-268 CNS; SF-295 CNS; SF-539 CNS; M14 melanoma; UACC-257 melanoma.
What all share (assay): NCI-60 one-dose screen, 48 h (100 = growth as untreated, 0 = no growth, -100 = all killed)
Holding throughout (settings): 10 µM unless noted

Turning to `Cn1c(=O)c2c(nc(Br)n2CC(=O)Nc2ccc(F)cc2)n(C)c1=O`, the growth in the assay on DU-145 prostate was 109%; with K-562 leukemia it was 104%; in the assay with MALME-3M melanoma, 103%; with MDA-MB-231 breast it was 90.1%; in the assay with RXF 393 renal, 108%; with SF-268 CNS, 108%. The growth was 108% with SF-295 CNS, 100% in the assay on SF-539 CNS and 99.7% in the assay with M14 melanoma.
With `O=c1c(CNc2ccc(S(=O)(=O)Nc3ncccn3)cc2)coc2ccccc12`, the growth in the assay on DU-145 prostate was 108%; in the assay with K-562 leukemia, 100%; in the assay with MALME-3M melanoma, 94%; in the assay with MDA-MB-231 breast, 99.9%; in the assay on RXF 393 renal, 103%; in the assay with SF-268 CNS, 108%. For the same compound, the growth was 95.2% in the assay with SF-539 CNS, 108% in the assay on UACC-257 melanoma and 99.2% in the assay with M14 melanoma.
Regarding `COc1cc(-c2nc(-c3ccccc3)c(-c3ccccc3)[nH]2)cc(OC)c1O`, the growth with DU-145 prostate was -23.5% (active); in the assay with K-562 leukemia, 3.86% (active); in the assay with MALME-3M melanoma it was -28.9% (active); in the assay with MDA-MB-231 breast, 0.0647% (active); with RXF 393 renal, -48.8% (active); with SF-268 CNS, 4.5% (active). The growth in the assay with SF-539 CNS was 0.938% (active); with UACC-257 melanoma, 6.33% (active); in the assay with M14 melanoma, -18.8% (active).
On to `COC(=O)[C@]12CC[C@@H](C)[C@H](C)[C@@H]1C1=CC[C@@H]3[C@@]4(C)C=C(O)C(=O)C(C)=C4CC[C@@]3(C)[C@]1(C)CC2`, for which the growth with DU-145 prostate is 54.4%; in the assay with K-562 leukemia, 19.3%; in the assay on MALME-3M melanoma, 86.2%; with MDA-MB-231 breast, 5.7% (active); in the assay on RXF 393 renal, 27.6%; with SF-268 CNS, 60%. In addition, the values for the growth in the assay with SF-295 CNS, in the assay on SF-539 CNS and in the assay with M14 melanoma were 34.7%, 32.3% and 24.9%, respectively.
For `COc1cccc(NC(=O)c2sc3nc4c(cc3c2N)C(=O)CCC4)c1`, the growth with DU-145 prostate was 11.8%; in the assay with K-562 leukemia, 5.55% (active); with MALME-3M melanoma, 50.1%; in the assay on MDA-MB-231 breast, 14.7%; with RXF 393 renal, 41%; in the assay on SF-268 CNS, 39.2%. In addition, the growth in the assay with SF-539 CNS is -7.27% (active); in the assay with UACC-257 melanoma, 66.5%; in the assay with M14 melanoma it was 12.5%.
For the compound `COc1cc2[nH]c(C(=O)c3cc(OC)c(OC)c(OC)c3)c(N)c2cc1C#CC1CC1`, the growth with DU-145 prostate was 28.9%; with K-562 leukemia, 30.2%; in the assay with MALME-3M melanoma it was 52.4%; with MDA-MB-231 breast it was 58.4%; in the assay with RXF 393 renal, 19.6%; with SF-268 CNS, 40.7%. Besides, the growth in the assay with SF-539 CNS is -38.7% (active); in the assay with UACC-257 melanoma, 67.9%; in the assay with M14 melanoma, 22%.
In the case of `O=S(=O)(NCCNc1cc(-c2cn(-c3ccccc3)nc2-c2cccc(O)c2)ccn1)c1cccc(F)c1`, the growth with DU-145 prostate was 63.5%; in the assay on K-562 leukemia it was 7.94% (active); in the assay on MALME-3M melanoma it was 64.9%; in the assay with MDA-MB-231 breast, 11.5%; with RXF 393 renal, 62.3%; in the assay with SF-268 CNS, 54.9%. Besides, the growth is 22.4% with SF-295 CNS, 51.2% in the assay on SF-539 CNS and 31.8% in the assay with M14 melanoma.
Turning to `Cc1ccc(-c2ccc(Nc3ccccc3)nn2)cc1S(N)(=O)=O`, the growth was 85.2% in the assay on DU-145 prostate; 21.3% with K-562 leukemia; 73.5% in the assay on MALME-3M melanoma; 89.2% in the assay with MDA-MB-231 breast; 91.8% with RXF 393 renal; 97.4% in the assay with SF-268 CNS. In addition, the growth in the assay with SF-539 CNS is 82.3%; with UACC-257 melanoma it was 96.4%; in the assay on M14 melanoma, 83.2%.
For the compound `COc1ccc(C2NC(=O)Nc3ccccc32)c(OC)c1` (configuration not stated), the growth with DU-145 prostate is 112%; in the assay on K-562 leukemia, 93.7%; in the assay on MALME-3M melanoma, 85.6%; in the assay with MDA-MB-231 breast, 94.7%; in the assay on RXF 393 renal it was 110%; in the assay with SF-268 CNS it was 100%. Further, the growth is 94.2% with SF-295 CNS, 93.8% with SF-539 CNS and 95.6% in the assay with M14 melanoma.
For the compound `CC(C)=CCC/C(C)=C/CC/C(C)=C/CSC[C@H](NC(=O)CCCCCN1CCN(C)CC1)C(=O)NC1CCCCCC1`, the growth was 53% in the assay on DU-145 prostate; -17.4% (active) in the assay with K-562 leukemia; -13.7% (active) in the assay on MALME-3M melanoma; -89.1% (active) with MDA-MB-231 breast; 80.3% in the assay on RXF 393 renal; 75.1% in the assay with SF-268 CNS. Also, the growth with SF-539 CNS is 82.9%; in the assay with UACC-257 melanoma, 76.2%; in the assay with M14 melanoma it was 83.7%.
On to `COc1cc(-c2cc3cc(O)ccc3oc2=O)cc(OC)c1OC`, for which the growth with DU-145 prostate is 107%; with K-562 leukemia, 89.1%; in the assay on MALME-3M melanoma, 112%; in the assay on MDA-MB-231 breast, 72.8%; in the assay on RXF 393 renal, 101%; in the assay on SF-268 CNS, 102%. In addition, the values for the growth in the assay on SF-295 CNS, with SF-539 CNS and in the assay on M14 melanoma were 91.9%, 87.1% and 86.9%, respectively.
Regarding `O=C1C=C(C(O)c2ccc(O)cc2)C(=O)c2ccccc21` (configuration not stated), the growth with DU-145 prostate was 107%; in the assay on K-562 leukemia, 97.2%; with MALME-3M melanoma, 95.6%; in the assay with MDA-MB-231 breast, 83.5%; in the assay with RXF 393 renal it was 147%; in the assay on SF-268 CNS, 108%. Further, the growth was 106% in the assay on SF-539 CNS, 107% in the assay with UACC-257 melanoma and 79.5% with M14 melanoma.
Consider `CC(CNc1nc(Nc2ccc(Cl)c(Cl)c2)nc(C(Cl)(Cl)Cl)n1)N(C)C` (configuration not stated), for which the growth in the assay on DU-145 prostate was 5.37% (active); in the assay with K-562 leukemia, -54% (active); in the assay with MALME-3M melanoma it was 15.6%; with MDA-MB-231 breast, -62.6% (active); in the assay with RXF 393 renal, -24.3% (active); in the assay on SF-268 CNS, 11.5%. The growth was 16.3% in the assay on SF-539 CNS, -8.37% (active) in the assay with UACC-257 melanoma and -60.6% (active) in the assay with M14 melanoma.
